Where “and” joins values, the source holds several entries; their conditions need not be identical. Identical values can stand only once. Records with an inconclusive call do not appear. A call without a number means that no potency is given here. Some compounds were tested as several samples or in several runs, with calls that do not always agree. Calls of active or inactive are those of the source. The call rests on the fitted dose curve; in most records, active means well fitted curve in the direction sought with a large enough effect in the repeat runs; inconclusive means weak or mixed curves; inactive means no such curve, though single readings can be large; an effect the other way counts as inactive or inconclusive.

One experiment is described as follows: A CellTox Green Cytotoxicity Assay to monitor cytotoxicity in HEK293 cells - 40 hour (AID 1224871). Further: nearly all actives have a fitted effect of over 45% in size. Further: potency means the concentration at half of the fitted maximal effect. Conditions: CellTox Green fluorescence; series mostly up to 76.8 µM. The method, boiled down: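 Dead-cell fluorescence measured kinetically: asymmetric cyanine dye, HEK293, 600 cells/well, 5 h settle, 23 nL cpd/DMSO, 37 C, reads 0–40 h every 8 h.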
For the compound `C=CC(N)=O`, the Potency result is “inactive”.
The same measure, in the same setting: to `O=c1ccc(=O)[nH][nH]1` belongs “inactive”.
As to `CN(C)[C@@H]1C(=O)C(C(N)=O)=C(O)[C@@]2(O)C(=O)C3=C(O)c4c(O)cccc4[C@@](C)(O)[C@H]3C[C@@H]12`, the Potency entry was “inactive”.
The same measure, in the same setting: to `O=[N+]([O-])c1ccccc1` belongs “inactive”; to `CC1C=[C-]C=C1.[C-]#[O+].[C-]#[O+].[C-]#[O+].[Mn]`, “inactive”.
`CCCN(CCC)N=O`: the Potency result is “inactive”.
On the same count and under the same terms, the same measure for `C1CN2CCN1CC2`: “inactive and 17.4 µM (active)”; for `[N-]=[N+]=[N-]`: “inactive”.
On the same count and under the same terms, to `CC(Br)C(=O)O` (stereo not drawn) belongs “inactive”; to `CC(C)(Cl)Cl`, “inactive”.
Same read-out and setting: to `CCNc1nc(NC(C)(C)C)nc(SC)n1` belongs “inactive”; to `O=NN1CCCCCCC1`, “inactive”; to `CC(=O)C=C(C)C`, “inactive”.
Consider `OCCN(CCO)CCO`, for which the Potency entry was “inactive”.
Still for that read-out and setting: to `Nc1c(Cl)c(Cl)nc(C(=O)O)c1Cl` belongs “inactive”.
Still for that read-out and setting: to `ClCc1cccnc1` belongs “inactive”; to `Cc1[nH]c(=O)n(C(C)(C)C)c(=O)c1Cl`, “inactive”; to `BrCCBr`, “inactive”.
Same read-out and setting: the same measure for `CCC(C)(CC)c1cc(NC(=O)c2c(OC)cccc2OC)on1`: “inactive”.
On to `CN(C)N=O`, for which the Potency result was “inactive”.
The same measure, in the same setting: to `Cc1ccc(N)cc1N` belongs “inactive”; to `CCC[N+](=O)[O-]`, 38.2 µM (active) and inactive; to `CCC12COCN1COC2`, “inactive”.
Turning to `CC(C)(C)OOC(=O)c1ccccc1`, the Potency result was “inactive”.
The same measure, in the same setting: to `CCOP(OCC)OCC` belongs “inactive”; to `Nc1ccc(Br)cc1`, “inactive”; to `CCOP(=S)(OCC)SCCSCC`, “inactive”.
On to `O=NN1CCCC1`, for which the Potency result is “inactive”.
`C#CC(C)(C)NC(=O)c1cc(Cl)cc(Cl)c1`: the Potency entry is “inactive”.
Still for that read-out and setting: to `O=[N+]([O-])c1ccc(Oc2ccc(Cl)cc2Cl)cc1` belongs “inactive”; to `CCN(CC)CCO`, “inactive”.
The same measure, in the same setting: to `C=CCO` belongs “inactive and 34.7 µM (active)”; to `C1CC2OC2CC1C1CO1` (stereo not drawn), “inactive”; to `O=Cc1cccc(Oc2ccccc2)c1`, “inactive”.
Same read-out and setting: to `CC(NC(C)(C)C)C(=O)c1cccc(Cl)c1` (stereo not drawn) belongs “inactive”; to `CCNc1nc(NC(C)C)nc(SC)n1`, “inactive”.

A short description of the next experiment: qHTS RealTime-Glo MT Cell Viability Assay in HEK293 cells - 16 hour (AID 1224872). Further: top concentration of the series differs between compounds; nearly all actives have a fitted effect of over 50% in size. Conditions: RealTime-Glo luminescence; series mostly up to 76.8 µM. In outline: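 Nonlytic real-time viability readout: viable cells convert prosubstrate to NanoLuc substrate, giving luminescence proportional to live cell number. HEK293, 600 cells/well, compound added after 5 h, continuous culture at 37 C.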
As for `C=CC(N)=O`, the outcome was inactive.
The same measure, in the same setting: to `O=c1ccc(=O)[nH][nH]1` belongs “inactive”; to `CN(C)[C@@H]1C(=O)C(C(N)=O)=C(O)[C@@]2(O)C(=O)C3=C(O)c4c(O)cccc4[C@@](C)(O)[C@H]3C[C@@H]12`, “inactive”.
Still for that read-out and setting: the same measure for `O=[N+]([O-])c1ccccc1`: “inactive”.
Still for that read-out and setting: to `CC1C=[C-]C=C1.[C-]#[O+].[C-]#[O+].[C-]#[O+].[Mn]` belongs “inactive”.
Consider `CCCN(CCC)N=O`, for which the compound was called inactive.
For `C1CN2CCN1CC2`, the outcome was inactive.
With `[N-]=[N+]=[N-]`, the compound was classed as inactive.
Same read-out and setting: to `CC(Br)C(=O)O` (stereo not drawn) belongs “inactive”; to `CC(C)(Cl)Cl`, “inactive”.
Same read-out and setting: the same measure for `CCNc1nc(NC(C)(C)C)nc(SC)n1`: “inactive”; for `O=NN1CCCCCCC1`: “inactive”; for `CC(=O)C=C(C)C`: “inactive”.
The same measure, in the same setting: the same measure for `OCCN(CCO)CCO`: “inactive”; for `Nc1c(Cl)c(Cl)nc(C(=O)O)c1Cl`: “inactive”.
Take `ClCc1cccnc1`: the result was inactive.
Same read-out and setting: the same measure for `Cc1[nH]c(=O)n(C(C)(C)C)c(=O)c1Cl`: “inactive”; for `BrCCBr`: “inactive”.
For the compound `CCC(C)(CC)c1cc(NC(=O)c2c(OC)cccc2OC)on1`, the compound was classed as inactive.
In the case of `CN(C)N=O`, the call was inactive.
Still for that read-out and setting: the same measure for `Cc1ccc(N)cc1N`: “inactive”.
On the same count and under the same terms, the same measure for `CCC[N+](=O)[O-]`: “inactive”; for `CCC12COCN1COC2`: “inactive”; for `CC(C)(C)OOC(=O)c1ccccc1`: “inactive”.
On the same count and under the same terms, to `CCOP(OCC)OCC` belongs “inactive”; to `Nc1ccc(Br)cc1`, “inactive”; to `CCOP(=S)(OCC)SCCSCC`, “inactive”.
With `O=NN1CCCC1`, the outcome was inactive.
Same read-out and setting: the same measure for `C#CC(C)(C)NC(=O)c1cc(Cl)cc(Cl)c1`: “inactive”.
The same measure, in the same setting: the same measure for `CCN(CC)CCO`: “inactive”; for `C=CCO`: “inactive”.
Still for that read-out and setting: to `C1CC2OC2CC1C1CO1` (stereo not drawn) belongs “inactive”; to `O=Cc1cccc(Oc2ccccc2)c1`, “inactive”; to `CC(NC(C)(C)C)C(=O)c1cccc(Cl)c1` (stereo not drawn), “inactive”.
Consider `CCNc1nc(NC(C)C)nc(SC)n1`, for which the call was inactive.

The next experiment in a line: qHTS RealTime-Glo MT Cell Viability Assay in HepG2 cells - 8 hour (AID 1224873). Further: nearly all actives have a fitted effect of over 55% in size. Particulars: RealTime-Glo luminescence; series mostly up to 76.8 µM. In outline: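 Real-time viability: cells seeded at 600 per well together with NanoLuc and cell-permeant prosubstrate, compounds added after 5 h incubation. Luminescence tracked at 0, 8, 16, 24, 32 and 40 h of exposure.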
With `C=CC(N)=O`, the compound was called inactive.
Same read-out and setting: to `O=c1ccc(=O)[nH][nH]1` belongs “inactive”; to `CN(C)[C@@H]1C(=O)C(C(N)=O)=C(O)[C@@]2(O)C(=O)C3=C(O)c4c(O)cccc4[C@@](C)(O)[C@H]3C[C@@H]12`, “inactive”; to `O=[N+]([O-])c1ccccc1`, “inactive”.
Take `CC1C=[C-]C=C1.[C-]#[O+].[C-]#[O+].[C-]#[O+].[Mn]`: the compound was classed as inactive.
The same measure, in the same setting: the same measure for `CCCN(CCC)N=O`: “inactive”.
The same measure, in the same setting: to `C1CN2CCN1CC2` belongs “inactive”.
Regarding `[N-]=[N+]=[N-]`, the result was inactive.
On the same count and under the same terms, to `CC(Br)C(=O)O` (stereo not drawn) belongs “inactive”; to `CC(C)(Cl)Cl`, “inactive”.
On the same count and under the same terms, the same measure for `CCNc1nc(NC(C)(C)C)nc(SC)n1`: “inactive”.
For the compound `O=NN1CCCCCCC1`, the call was inactive.
On to `CC(=O)C=C(C)C`, for which the call was inactive.
Consider `OCCN(CCO)CCO`, for which the call was inactive.
Same read-out and setting: to `Nc1c(Cl)c(Cl)nc(C(=O)O)c1Cl` belongs “inactive”.
Take `ClCc1cccnc1`: the compound was classed as inactive.
On the same count and under the same terms, the same measure for `Cc1[nH]c(=O)n(C(C)(C)C)c(=O)c1Cl`: “inactive”.
Regarding `BrCCBr`, the compound was classed as inactive.
On the same count and under the same terms, to `CCC(C)(CC)c1cc(NC(=O)c2c(OC)cccc2OC)on1` belongs “inactive”; to `CN(C)N=O`, “inactive”; to `Cc1ccc(N)cc1N`, “inactive”.
For the compound `CCC[N+](=O)[O-]`, the compound was classed as inactive.
`CCC12COCN1COC2`: the compound was classed as inactive.
The same measure, in the same setting: to `CC(C)(C)OOC(=O)c1ccccc1` belongs “inactive”; to `CCOP(OCC)OCC`, “inactive”.
As for `Nc1ccc(Br)cc1`, the result was inactive.
As to `CCOP(=S)(OCC)SCCSCC`, the call was inactive.
Take `O=NN1CCCC1`: the compound was classed as inactive.
`C#CC(C)(C)NC(=O)c1cc(Cl)cc(Cl)c1`: the call was inactive.
On the same count and under the same terms, to `O=[N+]([O-])c1ccc(Oc2ccc(Cl)cc2Cl)cc1` belongs “inactive”; to `CCN(CC)CCO`, “inactive”.
Take `C=CCO`: the compound was classed as inactive.
Same read-out and setting: to `CCCC1COC(Cn2cncn2)(c2ccc(Cl)cc2Cl)O1` (stereo not drawn) belongs “inactive”; to `C1CC2OC2CC1C1CO1` (stereo not drawn), “inactive”; to `O=Cc1cccc(Oc2ccccc2)c1`, “inactive”.
Same read-out and setting: the same measure for `CC(NC(C)(C)C)C(=O)c1cccc(Cl)c1` (stereo not drawn): “inactive”; for `CCNc1nc(NC(C)C)nc(SC)n1`: “inactive”.

The values are drawn from PubChem BioAssay (Tox21).
